Data as given in PubChem BioAssay (NCATS).
Inconclusive results are not listed. Unmarked numbers belong to inactive results. Active and inactive are the calls of the source. The call rests on the fitted dose curve; in most records, active means well fitted cell-killing curve with a large enough effect; inconclusive means small, poorly fitted or top-dose-only effect, or effect the other way; inactive means no such curve, though single readings can be large or run the other way.

experiment: Quantitative High-Throughput drug screen in 47 multiple myeloma cell lines against the NCATS MIPE library collection: KMS34_JCRB cell viability assay (AID 1918985); conditions: KMS34 myeloma viability, CellTiter-Glo ATP luminescence, 48 h; series mostly up to 45.8 µM; viability, percent of control: at the top concentration; further: nearly all actives have a fitted effect of over 40% in size
Source text: PI: Beverly A. Mock Ph.D.
Laboratory of Cancer Biology and Genetics,
Center for Cancer Research, National Cancer Institute,
National Institute of Health, Bethesda, Maryland
Drug resistance and disease progression are common in multiple myeloma (MM) patients, underscoring the need for new therapeutic combinations. […] We hypothesized that effective combinations would reduce MYC expression and enhance p16 activity. […] These preclinical data identify potentially useful drug combinations for evaluation in drug-resistant MM and reveal potential mechanisms of combined drug sensitivity.
Described herein is the primary MIPE qHTS used to cherrypick compounds. Validated compounds were then further tested for potential synergistic activiy.
[1] Peat TJ, Gaikwad SM, Dubois W, Gyabaah-Kessie N, Zhang S, Gorjifard S, Phyo Z, Andres M, Hughitt VK, Simpson RM, Miller MA, Girvin AT, Taylor A, Williams D, D'Antonio N, Zhang Y, Rajagopalan A, Flietner E, Wilson K, Zhang X, Shinn P, Klumpp-Thomas C, McKnight C, Itkin Z, Chen L, Kazandijian D, Zhang J, Michalowski AM, Simmons JK, Keats J, Thomas CJ, Mock BA. Drug combinations identified by high-throughput screening promote cell cycle transition and upregulate Smad pathways in myeloma. Cancer Lett. 2023 Aug 1;568:216284. doi: 10.1016/j.canlet.2023.216284. Epub 2023 Jun 24. PMID: 37356470; PMCID: PMC10408729.
SEQUENCE No. (e.g., 1, 2, 3, etc.); […] (e.g., Cells, Incubation, Reagent, etc.); VALUE and DESCRIPTION.
1; Cells; 5 uL; white, solid bottom 1536-well Greiner assay plate.
2; Compounds; 23 nL; Kalypsis pin tool (Wako USA) equipped with a 1536-well pin head to transfer to the assay plates.
3; Incubation; 48 hours; 37C incubation.
4; Reagent;5uL; CellTiter Glo (Promega).
5; Detector; 425V; Luminescence; Viewlux PerkinElmer.
NOTES (numbers refer to Sequence numbers above)
1. The cell-based screening methods employed in this study were like those previously published. Briefly, the corresponding myeloma cell lines were screened in 1,536-well plates with 500 cells, 5-uL per well for inhibition of cell viability (assessed by measuring ATP levels with CellTiterGlo).
2. NCATS MIPE 4.0 library of approved and investigational drugs were added using the Kalypsis pin tool. Wells treated with DMSO only for 100% viability and media only for 0% viability were used as controls.
3. The assay plates were covered and incubated for 48 hours in a 37C, 5% CO2 incubator with controlled humidity.
4. After 48 hours, CellTilter-GloTM luminescent substrate mix (Promega) reagent was added to the assay plate and plates we incubated for 5 min at room temperature.
5. Signal was measured as median relative luminescence units on a ViewLux (PerkinElmer) multiplate reader.
[1] Heske CM, Davis MI, Baumgart JT, Wilson K, Gormally MV, Chen L, Zhang X, Ceribelli M, Duveau DY, Guha R, Ferrer M, Arnaldez FI, Ji J, Tran HL, Zhang Y, Mendoza A, Helman LJ, Thomas CJ. Matrix Screen Identifies Synergistic Combination of PARP Inhibitors and Nicotinamide Phosphoribosyltransferase (NAMPT) Inhibitors in Ewing Sarcoma. Clin Cancer Res. 2017 Dec 1;23(23):7301-7311. doi: 10.1158/1078-0432.CCR-17-1121. Epub 2017 Sep 12. PMID: 28899971; PMCID: PMC6636827.
Potency means the concentration at half of the fitted maximal effect.

Row | Compound | viability, percent of control | Potency
1 | O=C(CN1C(=O)C2(CCCC2)NC[C@H]1c1cc(F)cc(F)c1)Nc1ccc2c(c1)C[C@@]1(C2)C(=O)Nc2ncccc21 | 101% | 
2 | CCN(CC)Cc1ccc2cc(COC(=O)Nc3ccc(C(=O)NO)cc3)ccc2c1 |  | 418 nM (active)
3 | COc1ccc(Nc2cc(-c3cnc(N)nc3)nc(N3CCOCC3)n2)cn1 |  | 2960 nM (active)
4 | CCOC(=O)[C@@H](N)Cc1ccc(-c2cc(O[C@H](c3ccc(Cl)cc3-n3ccc(C)n3)C(F)(F)F)nc(N)n2)cc1 |  | 16600 nM (active)
5 | CC(Oc1ccc(O)cc1)(P(=O)(O)O)P(=O)(O)O | 103% | 
6 | NC1=N[C@H]2[C@H](CS[C@H]2CCCCC(=O)O)N1 | 104% [at 23.2 µM] | 
7 | COc1cc2c(cc1O)CCC1C2CC[C@@]2(C)C1CC[C@@H]2O (stereo not given in full) |  | 2090 nM (active)
8 | N#CC(=C(N)Sc1ccc(N)cc1)c1ccccc1C(F)(F)F | 89% | 
9 | N#CNC(=NCCCCCCOc1ccc(Cl)cc1)Nc1ccncc1 |  | 14.8 nM (active)
10 | CC(=O)C1=C(O)C=C2Oc3c(C(C)=O)c(O)c(C)c(O)c3C2(C)C1=O (stereo not given) | 108% | 
11 | O=C(O)C=Cc1ccc(Cn2ccnc2)cc1 | 125% | 
12 | C=CC[C@@H]1C=C(C)C[C@H](C)C[C@H](OC)[C@H]2O[C@@](O)(C(=O)C(=O)N3CCCC[C@H]3C(=O)O[C@H](C(C)=C[C@@H]3CC[C@H](O)[C@H](OC)C3)[C@@H](C)[C@@H](O)CC1=O)[C@@H](C)C[C@@H]2OC |  | 1480 nM (active)
13 | CCCCCCCCCCCC(CC1OC(=O)C1CCCCCC)OC(=O)C(CC(C)C)NC=O (stereo not given) | 82.5% | 
14 | Cc1noc(-c2ccc(CSCCC(=O)O)cc2)c1NC(=O)OC(C)c1ccccc1Cl (stereo not given) | 112% | 
15 | COc1ccc(CCC(=O)c2c(O)cc(O[C@@H]3O[C@H](CO)[C@@H](O)[C@H](O)[C@@H]3O[C@@H]3O[C@@H](C)[C@H](O)[C@@H](O)[C@@H]3O)cc2O)cc1O | 101% | 
16 | C[N+](C)([O-])CCNc1ccc(NCC[N+](C)(C)[O-])c2c1C(=O)c1c(O)ccc(O)c1C2=O | 77.9% | 
17 | C=CC(=O)N1CCc2ccc(-n3c(=O)ccc4cnc5ccc(-c6cnn(C)c6)cc5c43)cc21 |  | 935 nM (active)
18 | CNC(=O)Nc1ccc(-c2nc(N3CC4CCC(C3)O4)c3cnn(C4CCC5(CC4)OCCO5)c3n2)cc1 |  | 18.7 nM (active)
19 | COc1ccc(C[C@@H](C)[C@@H](C)Cc2ccc(OC)c(OC)c2)cc1OC |  | 132 nM (active)
20 | C=C(C)[C@@H]1CC[C@]2(C)CC[C@]3(C)[C@H](CC[C@@H]4[C@@]5(C)CC[C@H](O)C(C)(C)[C@H]5CC[C@]43C)[C@@H]12 | 116% | 

Row | Compound | viability, percent of control | Potency
21 | COC[C@H](NC(=O)c1cnc(C)s1)C(=O)N[C@@H](COC)C(=O)N[C@@H](Cc1ccccc1)C(=O)[C@@]1(C)CO1 |  | 74.3 nM (active)
22 | COc1cc(CCc2cc(NC(=O)c3ccc(N4C[C@@H](C)N[C@@H](C)C4)cc3)n[nH]2)cc(OC)c1 |  | 16600 nM (active)
23 | CN[C@H](CC(C)C)C(=O)N[C@H]1C(=O)N[C@@H](CC(N)=O)C(=O)N[C@@H]2C(=O)N[C@H]3C(=O)N[C@H](C(=O)N[C@H](C(=O)O)c4cc(O)cc(O)c4-c4cc3ccc4O)[C@H](O)c3ccc(c(Cl)c3)Oc3cc2cc(c3O[C@@H]2O[C@H](CO)[C@@H](O)[C@H](O)[C@@H]2O[C@H]2C[C@](C)(N)[C@H](O)[C@H](C)O2)Oc2ccc(cc2Cl)[C@H]1O | 117% | 
24 | c1ccc(CNc2nc(NCc3ccccc3)c3ccccc3n2)cc1 |  | 20900 nM (active)
25 | CC(=O)OCC(=O)[C@@]12N=C(C)O[C@H]1C[C@H]1[C@@H]3CCC4=CC(=O)C=C[C@]4(C)[C@@H]3[C@@H](O)C[C@@]12C | 75.7% | 
26 | CC(C)c1cnn2c(NCc3ccccc3)cc(NCCCCCCN)nc12 |  | 18700 nM (active)
27 | CCOc1cc2ncc(C#N)c(Nc3ccc(OCc4ccccn4)c(Cl)c3)c2cc1NC(=O)C=CCN(C)C |  | 10500 nM (active)
28 | CN[C@@H]1C[C@H]2O[C@@](C)([C@H]1OC)n1c3ccccc3c3c4c(c5c6ccccc6n2c5c31)C(=O)N[C@H]4O |  | 372 nM (active)
29 | O=[N+]([O-])c1cn2c(n1)OC[C@@H](OCc1ccc(OC(F)(F)F)cc1)C2 | 95.8% | 
30 | C=C1C(=O)O[C@H]2[C@@H]1CCC(C)=CCC[C@@]1(C)O[C@@H]21 |  | 2090 nM (active)
31 | CO[C@@H]1[C@@H](O)[C@H](O)[C@@H](n2c3c(Cl)cccc3c3c4c(c5c6cccc(Cl)c6[nH]c5c32)C(=O)NC4=O)O[C@@H]1CO |  | 1320 nM (active)
32 | CN(C)c1ccc2cc(C(=O)N[C@@H](CCCN=C(N)CCl)C(=O)NCc3ccccc3)ccc2c1 |  | 8330 nM (active)
33 | CC[C@@]1([C@@H]2O[C@@H]([C@H]3O[C@@](O)(CO)[C@H](C)C[C@H]3C)C[C@H]2C)CC[C@H]([C@]2(C)CC[C@]3(C[C@H](O)[C@@H](C)[C@@H]([C@@H](C)[C@@H](OC)[C@H](C)C(=O)O)O3)O2)O1 |  | 724 nM (active)
34 | CC(=O)N[C@H]1[C@@H]([C@H](O)[C@H](O)CO)OC(C(=O)O)=C[C@@H]1N=C(N)N | 115% | 
35 | C[C@H](O)[C@@H]1C(=O)N2C(C(=O)O)=C(S[C@@H]3CN[C@H](CNS(N)(=O)=O)C3)[C@@H](C)[C@@H]12 | 112% | 
36 | CCOC(=O)N1CCN([N+]([O-])=NOc2ccc([N+](=O)[O-])cc2[N+](=O)[O-])CC1 |  | 935 nM (active)
37 | C=CC(=O)Nc1ccc2ncnc(Nc3ccc(OCc4cccc(F)c4)c(Cl)c3)c2c1 |  | 332 nM (active)
38 | Nc1nc(=O)n([C@H]2C[C@H](O)[C@@H](CO)O2)cc1F |  | 2.6 nM (active)
39 | CCN(CC)CCNC(=O)c1c(C)[nH]c(C=C2C(=O)Nc3ccc(F)cc32)c1C |  | 6050 nM (active)
40 | COc1cc([C@@H]2c3cc4c(cc3[C@H](O)[C@H]3COC(=O)[C@@H]23)OCO4)cc(OC)c1OC |  | 83.3 nM (active)
